# Experimental data published in ChEMBL document CHEMBL3988442, “University of Dundee, Small-Polar-MMV Screening Library” (2021).
# In all, about 53,000 compounds went through this assay and about 900 (1.7%) showed an effect of 50% or more. The full list was thinned out, with strong results kept by preference.
# Test system: Mycobacterium tuberculosis
# Assay: Cornell - Phenotypic assay to identify agents that inhibit growth of Mycobacterium tuberculosis
# Format: functional
# Set-up: scale not given: direction of the effect not stated beside the values
# Details: 10 mM as filed; unlikely as a test dose
row,SMILES,Percent Effect [%]
1,CC(=O)NCCN1CCC(c2cccs2)CC1,5.988
2,Cc1ccc(N2CCCN(C(=O)c3n[nH]c4c3CCC4)CC2)nn1,19.39
3,COc1c(CNCc2nnc3n2CCCCC3)c(C(C)C)nn1C.Cl,-4.214
4,COc1cc2nc(NCc3ccc(C)nc3)nc(N)c2cc1OC,50.73
5,CCc1noc(C(C)N2CCN(CC(C)C)CC2)n1 (configuration not stated),-14.43
6,Cn1cc(NC(=O)N2CCC(CN3CCCC3)CC2)ccc1=O,1.194
7,O=S(=O)(c1cccnc1)N1CCC(OCCCc2ccccc2)C1 (configuration not stated),55.63
8,Cc1ccc(C(=O)N2CC(Oc3ccccc3C)C2)s1,67.58
9,O=S(=O)(Nc1cnc(N2CCCC2)nc1)c1ccc(OC(F)(F)F)cc1,94.98
10,Clc1cnc(NCc2ccccc2N2CCOCC2)nc1,11.26
11,CC(C)c1sc(Br)nc1C(=O)NCc1cccnc1,16.15
12,Cc1nc(C)n(CC2CCCN(CCOc3ccccc3F)C2)n1 (configuration not stated),-21.82
13,CN(C)Cc1cc(=O)n2c(n1)CN(C(=O)c1ccc[nH]1)CCC2.O=C(O)C(F)(F)F,-35.4
14,COc1ncc(-c2cc(NCCN(C)C)nc3[nH]ccc23)c(OC)n1,-22.77
15,Cc1nc(N2CCOCC2)nc(C)c1NC(=O)Cc1ccc(Cl)cc1,-26.81
16,Cc1nccn1CCCn1cncc1-c1ccc2c(c1)CCCN2C.Cl,0.2069
17,COc1cccc(S(=O)(=O)N2CCOC(C)(C(N)=O)C2)c1 (configuration not stated),8.35
18,O=C(NCCN1CCOCC1)Nc1cnc2cc(Cl)ccc2c1O,-4.322
19,CCCc1nnc(N2CCN(c3ccccc3F)CC2)o1,-12.77
20,O=C(O)C(F)(F)F.O=C(c1c[nH]cn1)N1CCOCC2(C1)CN(c1ccccc1)C(=O)CO2 (configuration not stated),29.26
21,COc1cc2nc(NCc3scnc3C)nc(N)c2cc1OC,13.16
22,COc1cc(Oc2ccc(C#N)cn2)ccc1CN1CCCC1,27.7
23,Cc1ccc(N2C[C@H]3CCN(Cc4ccncc4)C[C@H]3C2)nn1.O=C(O)C(F)(F)F,-19.26
24,COCCOc1ccc(Cl)c(C(=O)N2CCN(CCO)CC2)n1,-16.9
25,Cc1nc([C@@H]2C[C@@H]3CCN(C(=O)Cc4ccsc4)C[C@H]3O2)no1,-0.3005

row,SMILES,Percent Effect [%]
1,COc1c(CC2CC(CO)=NO2)c(Br)c2c(c1OC)OCO2 (configuration not stated),-3.025
2,COc1cc(CNc2ccc(Cl)cc2)ccc1OCC(=O)O,-3.069
3,O=C(NCc1ccccc1)[C@H]1C[C@@H]2CN(C(=O)NC3CCCC3)C[C@H]1O2,-33.72
4,CN(Cc1nnc(C2CC2)o1)Cc1ccccc1-c1ccccc1,24.56
5,CC(C)n1nc(CN2CCCC2)c2c1CN(CC1CC1)CC2.O=C(O)C(F)(F)F.O=C(O)C(F)(F)F,3.423
6,CC(C)(C)S(=O)(=O)c1ccc(N2CCC(n3cncn3)CC2)cn1,-14.59
7,CCCC(=O)N(CCCN1CCOCC1)c1nc2c(Cl)cccc2s1.Cl,9.811
8,CSc1nccc(-c2cccc(-c3ccn(CC4COCCO4)n3)c2)n1 (configuration not stated),71.9
9,CC1CCCN(c2ncc(-c3ccccc3F)c(-c3nccn3C)n2)C1 (configuration not stated),50
10,CN1CCC(c2[nH]ncc2S(C)(=O)=O)CC1,6.792
11,CNC(=O)c1cn[nH]c1C1CCN(Cc2cn(C)nc2C)C1 (configuration not stated),-22.18
12,O=C(c1ccc[nH]1)N1CCOCC2(C1)CN(c1ccccc1)C(=O)CO2 (configuration not stated),34.74
13,CN(Cc1cc2cc(F)ccc2[nH]1)C(=O)C1CC(=O)N(C(C)(C)C)C1 (configuration not stated),23.39
14,Cc1ccc(CN2CC[C@H]3OCC[C@@H](c4nc(C)no4)[C@H]3C2)cc1,12.84
15,COC(=O)c1cccn1C1CCN(C(=O)c2ccc(C)[nH]c2=O)CC1,-31.25
16,CC(=O)NCc1ccc(-c2ccccc2C(=O)O)cn1,56.71
17,COCCNC(=O)c1ccoc1CN1c2ccccc2CC1C (configuration not stated),34.19
18,O=c1c2ccccc2nc2n1CCN(Cc1cccs1)CC2,20.89
19,O=C(NCc1ccco1)[C@H]1COC[C@H]2CN(Cc3ccoc3)C[C@H]21.O=C(O)C(F)(F)F,-10.46
20,CC(C)c1cc(NC(=O)CN2CCC(N3CCNC3=O)CC2)on1,6.075
21,Cc1cc(CN(C)C2CCCN(Cc3noc(C4CC4)n3)C2)on1 (configuration not stated),2.145
22,CNC(=O)NC(=O)CN1CCN(c2ccc(C(=O)OC)cc2)CC1C (configuration not stated),-3.666
23,CCNC(=O)[C@@H]1C[C@@H](NC(=O)Cc2cc(C)no2)CN1Cc1ccsc1,-13.59
24,COc1cc(C#N)ccc1OC12CCCN(CC1)C2 (configuration not stated),14.23
25,CCCn1nnc(NCc2ccc(-c3ccc(Br)cc3)o2)n1,31.95

row,SMILES,Percent Effect [%]
1,O=C(NCC(F)(F)F)c1coc(COc2cccc(F)c2)n1,71.66
2,CCC(CN1CCCC1)NC(=O)C1(c2ccc(F)cc2)CC1 (configuration not stated),38.36
3,CN(Cc1cc2cc(F)ccc2[nH]1)C(=O)C1CC(=O)N(C2CCCC2)C1 (configuration not stated),65.9
4,CS(=O)(=O)CCn1ccc(NC(=O)Cc2ccccc2F)n1,11.43
5,Clc1cc(N2CCN(C3CCOCC3)CC2)nc2[nH]ccc12,-30.2
6,CCN(CC)c1ccc(NS(=O)(=O)c2cncc(F)c2)cn1,62.74
7,Cc1cc(N2CCOCC2)ccc1NC(C)c1nc(C(C)(C)C)no1 (configuration not stated),76.4
8,COC(=O)CCC(=O)N(Cc1ccc2cc[nH]c2c1)C1CC1,90.28
9,COc1ccc(OC)c(Sc2ncccc2C(=O)NCCSC)c1,-9.266
10,CNC(=O)CC1CCN(C(=O)NCc2cn3c(C)cccc3n2)CC1,20.05
11,COc1cccc(CNCc2ccc(F)c(Cl)c2)c1O,2.035
12,O=C(C1CCOCC1)N1CCC(O)(Cn2ccc3ccncc32)CC1,-3.808
13,O=C(O)C(F)(F)F.O=C(O)C(F)(F)F.O=C(O)C(F)(F)F.c1cc(CNCC2OCCc3cn(CC4CCOCC4)nc32)ccn1 (configuration not stated),-7.498
14,Cc1nc(CNC(=O)c2cc(Cn3ccnc3C(C)C)[nH]n2)sc1C,-7.755
15,O[C@@H]1C[C@H]2CN(Cc3ccccc3Cl)[C@H](Cc3ccccc3)CN2C1,13.61
16,CCc1cnc(N2CC[C@H]3[C@@H]2CCC(=O)N3c2ccccc2)nc1.O=C(O)C(F)(F)F,-28.43
17,CN(C)c1nccc(C2CN(c3ccccc3)CCO2)n1 (configuration not stated),59.44
18,COC(=O)COn1c(SC(C)C)nc2ccccc2c1=O,75.74
19,Cc1cc(C(F)(F)F)n2nc(C3CCN(S(=O)(=O)N(C)C)CC3)cc2n1,-8.533
20,COC(=O)CNC(=O)C(C)Oc1ccccc1C(F)(F)F (configuration not stated),-2.134
21,O=C(O)C(F)(F)F.O=C(O)C(F)(F)F.c1csc(CN2CCC3(CC2)CCN(CC2CC2)CC3)n1,-43.47
22,Cc1cc(NCCSc2nccn2C)n2nc(C)c(C)c2n1,27.83
23,CCn1ccc(NS(=O)(=O)c2cccc(COC)c2)n1,-1.872
24,Cc1cc(NC(=O)c2ccc(C)c(F)c2)[nH]n1,32.04
25,CC(Cc1ccco1)NS(=O)(=O)N1CCCCCC1 (configuration not stated),68.78

row,SMILES,Percent Effect [%]
1,Cc1ccc(S(=O)(=O)NC2=NCN(CCc3cccs3)CN2)cc1,-5.965
2,c1cc(CN2CCCC2c2noc(C3CC3)n2)on1 (configuration not stated),-61.35
3,Cc1nnc(C(C)N2CCc3[nH]c4ccc(Cl)cc4c3C2)o1 (configuration not stated),34.8
4,Cc1ccc(-n2cnnn2)cc1NCC(=O)Nc1ccccc1Cl,6.921
5,CC(=O)NCC(=O)N1Cc2nccn2CC(Cn2cccn2)C1 (configuration not stated),8.126
6,COc1cccc(C2CC(=O)Nc3nc(N4CCOCC4)sc32)c1OC (configuration not stated),84.05
7,Cc1nc(CN2CCC3(C2)CN(C(=O)c2ccc[nH]2)C3)cs1,9.497
8,OCC1(Cc2ccc(Cl)cc2)CCN(Cc2ccccc2O)CC1,19.16
9,O=C(Cn1ccc2ccccc21)N1CCC(Oc2cnccn2)CC1,24.96
10,Cc1nc(C)c(C(C)NCc2c(C)nn(CC(C)C)c2N(C)C)s1 (configuration not stated),102.6
11,NC(CC1CCCC1)c1ccc(Oc2ccccc2)cc1 (configuration not stated),105
12,O=S(=O)(c1ccc(-c2cnco2)cc1)N1CCCC2(CCNCC2)CC1,-3.285
13,Cc1cnn(CC(C)NCc2csc(-c3cccs3)n2)c1 (configuration not stated),3.673
14,O=S(=O)(NC1CCCCC12OCCO2)c1ccc2c(c1)OCCO2 (configuration not stated),44.93
15,O=C(CCN1CCCO1)N1CC[C@@H](c2ccc3ccccc3c2)[C@H](O)C1,5.243
16,CN(CC(=O)Nc1cccc(F)c1)Cc1nc(N)nc(N(C)C)n1,30.17
17,Cn1ncnc1NCc1ccc(Cl)cc1,-4.993
18,CN1C(=O)CCCC12CCCN(Cc1cccs1)C2.O=C(O)C(F)(F)F (configuration not stated),15.82
19,CNc1nc2c(s1)C(c1cccc(Cl)c1Cl)CC(=O)N2 (configuration not stated),35.33
20,COCCCNC(=O)N1CCN(C(=O)c2nsc3ccccc23)CC1,12.5
21,CN(C)[C@@H]1CN(C(=O)c2cc3cccc(F)c3[nH]2)C[C@H]1O,57.85
22,CC(=O)N[C@@H]1CN(C2CCN(c3cccc(Cl)c3)CC2)C[C@H]1C(C)C,62.82
